Consider two compounds from PubChem BioAssay AID1571 (National Center for Advancing Translational Sciences (NCATS), 2009).

This assay can be described thus: Total Fluorescence Confirmation Counterscreen for Inhibitors of the Interaction of Thyroid Hormone Receptor and Steroid Receptor Coregulator 2, Fluorescein Fluoroprobe. The method, boiled down: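 Human TRbeta ligand-binding domain (0.6 uM) with 20 nM fluorescein-labelled SRC2 peptide, 1 uM T3, 5% DMSO, Tris pH not given; 5 hr ambient incubation. Total fluorescence (S + 2P, parallel plus perpendicular channels) flags fluorescent or light-absorbing compounds; % activity per concentration.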

Structures are written as SMILES. Records with an inconclusive call do not appear. Entries that show only a call come without a potency. Values without a mark were called inactive. Calls of active or inactive are those of the source. Calls follow the shape of the dose curve; as a rule, active = well fitted curve in the direction sought with a large enough effect; inconclusive = small, poorly fitted or top-dose-only effect, or effect the other way; inactive = flat fitted curve, though single readings scatter.

As for `Cc1ccc(OC(=S)Nc2ccc(O)cc2)cc1`, the Potency entry was “inactive”.

Consider `COC(=O)/C(=C/Nc1ccc(O)cc1)[N+](=O)[O-]`, for which the total fluorescence change, positive = fluorescent was 0.349% [at 5.76 µM].
